# Hsp70 act – transcriptional activators of Hsp70. HeLa Hsp70 promoter luciferase reporter, luminescence; scaled: vehicle 0, proteasome-inhibitor control 100%. activation, % at 10 µM. 0.04% of 200,000 active. AID 1203;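 active means activation above the mean across all tested compounds plus 3 SD, cutoff set per campaign, cut at about 5.5% in these data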
# pCIP destab – compounds decreasing mouse p/CIP protein stability; F442A p/CIP-EGFP cells, EGFP fluorescence, 16 h; Q05BA5; decrease of EGFP signal, % at 10 µM; 0.01% of 290,000 active; AID 1984;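 active means EGFP signal decrease of at least 30% at 10 µM or well 3 SD below plate mean, unless failing retest; inactive means the rest, including hits failing retest or dose response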
# NALP1 inh – NALP1 inhibition | inhibition, % at 10 µM | AID 2071 | 0.61% of 280,000 active | S. cerevisiae NALP1/ASC/caspase-1 growth, X-gal OD620, 72 h; in the data active means inhibition mostly above about 24%, no sharp cut-off; inactive means mostly below about 32%
# HSP90 inh – blocks HSP90-mediated luciferase refolding in reticulocyte lysate; inhibition, % at 5.6 µM; AID 1789; 0.91% of 290,000 active; Rabbit reticulocyte lysate, luciferase refolding luminescence, 3 h;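 active means inhibition above the screen-wide mean plus 3 SD, computed separately per campaign, cut at about 16% in these data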;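 further: inhibitors lower the luminescence because luciferase stays unfolded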
# HSF1 activator – increases HSF-1 driven luciferase reporter signal; 1.7% of 300,000 active; NIH3T3-HGL HSF-1 luciferase reporter, MG132, 8 h; 100% = twice DMSO control signal; activation, % at 9 µM;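 active means mean replicate activation of at least 50% with a set share of replicates each reaching 50%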
# HSF1 inh – HSF1 inhibition. activity change, negative = inhibition, % at 7.5 µM (by protocol). AID 2098. NIH3T3-HGL HSE-luciferase, MG132-induced, luminescence 8 h; active compounds read low. 0.77% of 300,000 active;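 active means more than half of replicate wells show activity change below -50%, luminescence cut by over half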;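 further: luciferase reports HSF-1 transcriptional activity via heat shock element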
# Hits are given with their value; - = inactive; ? = inconclusive; . = no result shown. In the library only some 3.8% were active in any assay of this set; here they are far more common.
SMILES,Hsp70 act,pCIP destab,NALP1 inh,HSP90 inh,HSF1 activator,HSF1 inh
O=C(N/N=C/c1ccco1)C1CC(=O)N(c2ccccc2)C1 (configuration not stated),-,-,-,-,-,-
Cn1cnnc1SCC(=O)Nc1nc(-c2ccc(F)cc2)cs1,-,-,-,-,-,-
CCn1c(SCC(=O)N/N=C/c2ccc(C)s2)nc2ccccc21,-,-,-,-,-,-
CC(C)OC(=O)c1c(NC(=O)Cn2cnc([N+](=O)[O-])n2)sc2c1CCCC2,-,-,.,-,58,-
C(=N\NC1=Nc2cccc3cccc1c23)/c1ccccn1,-,-,-,-,-,-71.3
Cc1cc(C(=O)COC(=O)c2ccc3c(c2)NC(=O)CS3)c(C)n1CC1CCCO1 (configuration not stated),-,-,-,-,-,-
Cc1[nH]c2ccccc2c1C(=O)CSC(=S)N(C)C1CCCCC1,-,-,-,-,-,-
CCn1c2ccc(F)cc2c2nnc(SCCN3CCCCC3)nc21,.,-,-,-,-,-
CC(=O)N1CCc2cc(S(=O)(=O)NCCC(=O)Nc3cc(C)cc(C)c3)ccc21,-,-,40,-,-,-
Cc1cc(Sc2ncnc(N)c2[N+](=O)[O-])ncn1,-,-,-,-,65,-
Cc1cc(C)c2cc(CN(Cc3ccco3)C(=S)NCC3CCCO3)c(=O)[nH]c2c1 (configuration not stated),-,-,-,-,299.0,-
Cc1c(C(=O)Nc2ccccc2)c2ccc(C(F)(F)F)cc2n1O,.,.,.,.,-,-
CC(C)CC(=O)Nc1ccc(N2CCOCC2)cc1,-,-,-,-,98.2,-
O=C(COC(=O)C1CC2C=CC1C2)Nc1ccc2c(c1)OC(F)(F)O2 (configuration not stated),-,-,-,-,105,-
O=C1CC(c2ccccc2)CC(O)=C1C=Nc1ccc(Cl)cc1 (configuration not stated),-,-,-,-,141,-
CC(O)Cn1c(N2CCCC2)nc2c1c(=O)n(C)c(=O)n2C (configuration not stated),.,-,-,-,-,-
O=C(Nc1nc2c(s1)CCCC2)c1ccc(Br)s1,-,-,-,-,59,-
O=c1cc(-c2ccc(F)cc2)[nH][nH]1,-,-,-,17,-,-
CN(C)CCNC(=O)C(=O)NCC1CCCN1S(=O)(=O)c1cccs1 (configuration not stated),.,.,.,.,-,-
O=C(NCc1cccnc1)/C(=C/c1ccc(-c2ccc(Cl)cc2)o1)S(=O)(=O)c1ccccc1,-,-,-,-,87,-
CCOc1ccc(N2CC(C(=O)OCC(=O)c3ccc(OC)cc3)CC2=O)cc1 (configuration not stated),.,-,-,-,-,-
O=C(NC(=S)Nc1cccc([N+](=O)[O-])c1)C1CCCCC1,.,-,-,-,-,-
Cc1cc(C)cc(-n2ncc3c2CCCC3NC(=O)CCN2Cc3ccccc3C2=O)c1 (configuration not stated),.,-,-,-,-,-
CCN(C(=O)CSc1nc2cc(C(=O)OC)ccc2c(=O)n1Cc1ccco1)c1cccc(C)c1,-,-,-,-,143,-
CCC(C(=O)Nc1cnccn1)c1ccccc1 (configuration not stated),-,-,22,-,-,-
SMILES,Hsp70 act,pCIP destab,NALP1 inh,HSP90 inh,HSF1 activator,HSF1 inh
CCCCn1nnc(NC(=O)c2ccc([N+](=O)[O-])cc2Cl)n1,.,-,.,-,-,-
COc1ccccc1CCC(=O)OCC(=O)Nc1c(Br)cc(C)cc1Br,.,-,-,-,61,-
COc1ccc(S(=O)(=O)N2CCC(NC(=O)C3CCCCC3)CC2)cc1,.,-,-,-,-,-
O=C(O)C1C2C=CC(C2)C1C(=O)Nc1ccc2c(c1)OCCO2 (configuration not stated),-,-,.,-,-,-57
O=C(NCCN1CCN(S(=O)(=O)c2ccc(F)cc2)CC1)C(=O)NCc1ccccc1,.,-,-,-,-,-
CCOC(=O)C1CCN(c2c(NCc3ccc(C(=O)Nc4ccc(C)cc4)cc3)c(=O)c2=O)CC1,.,-,-,-,-,-69
O=C(N/N=C/c1ccc[nH]1)c1cc2ccccc2cc1O,.,-,-,-,-,-
Clc1ccc(CON/C=N/c2ncnc3sccc23)cc1,-,-,-,17,-,-
Cc1ccc([N+](=O)[O-])cc1N=Nc1c(C)[nH]n(C(N)=S)c1=O,.,-,-,-,-,-
CC(C)N1CCC(N2CCN(CCCn3cccn3)CC2CCO)CC1 (configuration not stated),-,-,-,-,-,-
O=C(CSC(=S)N1CCCC1)NCC(=O)Nc1ccc(F)c(F)c1,.,-,-,-,-,-
CCOC(=O)C1=C(C(F)(F)F)Nc2ncnn2C1c1ccc(OC)cc1OC (configuration not stated),-,-,-,-,-,-
CC1=C(C(=O)OCc2ccccc2)C(c2ccccc2Cl)NC(=O)N1CCCC(=O)O (configuration not stated),.,-,-,-,-,-
CC(C)CCN(C(=O)CNC(=O)c1cccs1)C(C(=O)NC1CCCCC1)c1cccnc1 (configuration not stated),.,-,.,-,-,-70
COc1cc(CNC(C)C23CC4CC(CC(C4)C2)C3)cc(OC)c1OC (configuration not stated),.,-,-,-,-,-
CC(C)CCN(C(=O)CNC(=O)c1cccs1)C(C(=O)NC1CCCC1)c1ccncc1 (configuration not stated),-,-,-,-,-,-
CCOC(=O)c1ccc(NC(=S)N(CCCN2CCCCC2)Cc2ccco2)cc1,-,-,44,-,-,-
CCOC(=O)COc1ccc(/C=C/[N+](=O)[O-])c(OCC(=O)OCC)c1,-,-,-,-,196.9,-
CNC(=S)N(CCc1c(C)[nH]c2ccc(F)cc12)Cc1cccnc1,.,-,-,-,-,-85.8
O=C(/C=C/c1ccc([N+](=O)[O-])s1)N1CCCC1,-,-,-,-,-,-
CN1CCC(=NNc2ccc(S(=O)(=O)N3CCOCC3)cc2[N+](=O)[O-])CC1,-,-,-,-,98.0,-
Cc1oc2cc(O)ccc2c(=O)c1Oc1ccc2ccccc2c1,-,-,32,-,-,-
Cc1ccc(NC(=O)C2CCCN2S(=O)(=O)c2ccc3c(c2)n(C)c(=O)c(=O)n3C)cc1C (configuration not stated),-,-,-,-,-,-53
O=c1c2ccccc2sc2nc(C3CCCCC3)n(Cc3ccco3)c(=O)c12,-,-,-,-,85.6,-
CCOC(=O)c1c(NC(=O)CN2CCCc3ccccc32)sc(C(C)=O)c1C,-,-,-,-,50,-
SMILES,Hsp70 act,pCIP destab,NALP1 inh,HSP90 inh,HSF1 activator,HSF1 inh
O=C(c1cc2cc(Br)ccc2o1)N1CCCCC1,-,-,-,-,?,-
Cc1cc(C(=O)CSc2nncn2C)c(C)n1-c1ccccc1,-,-,-,-,-,-
CCn1nc(C)c(/C=N/NC(=O)c2c[nH]c3ccccc23)c1C,-,-,-,-,-,-70
O=C(NCc1ccccc1)c1onc(CSc2ccc(F)cc2)c1C(=O)NCc1ccccc1,.,.,.,.,-,-
Cn1c(=O)[nH]c(=O)c2cc(C(=O)c3cc(F)ccc3O)cnc21,-,-,-,-,-,-
CCCOc1ccc(/C=N/Nc2cccc([N+](=O)[O-])c2)c(O)c1,-,-,-,-,-,-
